Assay results as given in the supplement of paper PMC6607015.
Structures can show the parent of a compound that is named as a salt.

Test system: HeLa MZ
Test: whole-cell filipin (free cholesterol) integrated intensity, Z-score; higher = more cholesterol staining
Settings: compound concentration in added solution (µM; 5 µl added to 20 µl cells): 10; 18 h
Summary of the method: (§1)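 In duplicate 384-well imaging plates, 3,500 HeLa MZ or A431 cells in 20 µl per well were seeded onto 5 µl of 10 µM compound solution. The cells were incubated for 18 h, fixed in 4% PFA and stained with 6C4 anti-LBPA antibody, filipin, propidium iodide and CellTracker green before four 20× images were acquired per well. Values are AcuityXpress-normalised Z-scores of per-cell integrated LBPA or filipin intensity, obtained by MetaXpress segmentation over the whole cell or in LBPA endosomes.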

Row | Compound | whole-cell filipin (z-score)
1 | Nc1ccc(S(=O)(=O)NC(=O)c2ccccc2)cc1 [Sulfabenzamide] | -0.0901
2 | Nc1ccc(S(=O)(=O)Nc2ccc(Cl)nn2)cc1 [Sulfachloropyridazine] | -0.78
3 | CCN(CC)CCOC(=O)C(c1ccccc1)C1CCCCC1 (stereo unspecified) [Drofenine hydrochloride] | 0.772
4 | N=C(N)NCCN1CCCCCCC1 [Guanethidine sulfate] | -0.0594
5 | Cc1cc(-n2c(=O)[nH]c(=O)n(C)c2=O)ccc1Oc1ccc(SC(F)(F)F)cc1 [Toltrazuril] | 0.0439
6 | CN(C)CCC=C1c2ccccc2COc2ccccc21 [Doxepin hydrochloride] | -0.0249
7 | CN1CCCCC1CCN1c2ccccc2Sc2ccc([S+](C)[O-])cc21 (stereo unspecified) [Mesoridazine besylate] | 0.244
8 | CN1CCC(=C2c3ccccc3C=Cc3ccccc32)CC1 [Cyproheptadine hydrochloride] | -1.18
9 | Cc1cccc(C)c1NC(=O)C(C)N (stereo unspecified) [Tocainide hydrochloride] | -0.393
10 | CS(=O)(=O)Nc1ccc([N+](=O)[O-])cc1Oc1ccccc1 [Nimesulide] | -0.259
11 | COC(=O)C1=C(C)NC(C)=C(C(=O)OCC(C)C)C1c1ccccc1[N+](=O)[O-] (stereo unspecified) [Nisoldipine] | 0.224
12 | CCCCNc1c(C(=O)OCC)c(C)nc2c1cnn2CC [Tracazolate hydrochloride] | 1.2
13 | CN(N=O)C(=O)N[C@@H](C=O)[C@@H](O)[C@H](O)[C@H](O)CO [Streptozotocin] | -0.525
14 | NS(=O)(=O)c1cc2c(cc1Cl)NCNS2(=O)=O [Hydrochlorothiazide] | -0.0813
15 | NCc1ccccc1CC(=O)N[C@@H]1C(=O)N2C(C(=O)O)=C(CSc3nnnn3CC(=O)O)CS[C@H]12 [Ceforanide] | -0.285
16 | COc1cc2nc(N(C)CCCNC(=O)C3CCCO3)nc(N)c2cc1OC (stereo unspecified) [Alfuzosin hydrochloride] | -0.351

Test system: A431
Test: filipin (cholesterol) integrated intensity within LBPA endosomes, Z-score; higher = more cholesterol in LBPA endosomes
Settings: compound concentration in added solution (µM; 5 µl added to 20 µl cells): 10; 18 h
Summary of the method: as §1

Row | Compound | filipin (z-score)
17 | CC(=O)Oc1cc(C(F)(F)F)ccc1C(=O)O [Triflusal] | -0.513
18 | O=C(CCCN1CCC(O)(c2ccc(Br)cc2)CC1)c1ccc(F)cc1 [Bromperidol] | 2.09
19 | CCOc1ccccc1OCC1CNCCO1 (stereo unspecified) [Viloxazine hydrochloride] | -0.346
20 | N=C(N)NC(=N)NCCc1ccccc1 [Phenformin hydrochloride] | -0.42
21 | N=C(N)NC(=O)Cc1c(Cl)cccc1Cl [Guanfacine hydrochloride] | -0.462
22 | N[C@@H](Cc1cc(I)c(Oc2ccc(O)c(I)c2)c(I)c1)C(=O)O [Liothyronine] | -0.479
23 | Cc1onc(-c2c(Cl)cccc2Cl)c1C(=O)N[C@@H]1C(=O)N2[C@@H]1SC(C)(C)[C@@H]2C(=O)O [Dicloxacillin sodium salt hydrate] | -0.395
24 | CCCC(=O)Nc1ncnc2c1ncn2[C@@H]1O[C@@H]2COP(=O)(O)O[C@H]2[C@H]1OC(=O)CCC [Bucladesine sodium salt] | -0.405
25 | c1ccc2c(CC3=NCCN3)cccc2c1 [Naphazoline hydrochloride] | -0.523
26 | NC(=O)c1cc[n+](CC2=C(C(=O)[O-])N3C(=O)[C@@H](NC(=O)[C@@H](c4ccccc4)S(=O)(=O)O)[C@H]3SC2)cc1 [Cefsulodin sodium salt] | -0.357
27 | CCN[C@H]1C[C@H](C)S(=O)(=O)c2sc(S(N)(=O)=O)cc21 [Dorzolamide hydrochloride] | -0.481
28 | CN(C)CCOc1ccc(/C(=C(/CCCl)c2ccccc2)c2ccccc2)cc1 [Toremifene] | 2.35
29 | CN(C)C(=O)C(CCN1CCC(O)(c2ccc(Cl)cc2)CC1)(c1ccccc1)c1ccccc1 [Loperamide hydrochloride] | 3.45
30 | CCn1cc(C(=O)O)c(=O)c2cc(F)c(N3CCN(C)CC3)cc21 [Pefloxacine] | -0.571
31 | Cc1ccc2c(c1)c1c3n2CCNC3CCC1 (stereo unspecified) [Pirlindole mesylate] | 0.437
32 | CCS(=O)(=O)CCn1c([N+](=O)[O-])cnc1C [Tinidazole] | -0.394
33 | Cc1ccc(Cl)c(Nc2ccccc2C(=O)O)c1Cl [Meclofenamic acid sodium salt monohydrate] | -0.531
34 | CN1CCCN=C1/C=C/c1cccs1 [Pyrantel tartrate] | -0.565
35 | CC(C)NCC(O)c1ccc(O)c(O)c1 (single isomer, unassigned; (-)) [(-)-Isoproterenol hydrochloride] | -0.458
36 | CCCCN(CCCC)CCC(O)c1cc2c(Cl)cc(Cl)cc2c2cc(C(F)(F)F)ccc12 (stereo unspecified) [Halofantrine hydrochloride] | 1.04

Row | Compound | filipin (z-score)
37 | C#Cc1cccc(Nc2ncnc3cc(OCCOC)c(OCCOC)cc23)c1 [Erlotinib] | 0.124
38 | CN1CCN(C(c2ccccc2)c2ccc(Cl)cc2)CC1 (stereo unspecified) [Chlorcyclizine hydrochloride] | 1.24
39 | CC(C)[C@H](N)C(=O)OCCOCn1cnc2c(=O)nc(N)[nH]c21 [Valacyclovir hydrochloride] | -0.459
40 | CN[C@H](CC(C)C)C(=O)N[C@H]1C(=O)N[C@@H](CC(N)=O)C(=O)N[C@H]2C(=O)N[C@H]3C(=O)N[C@H](C(=O)N[C@H](C(=O)O)c4cc(O)cc(O)c4-c4cc3ccc4O)[C@H](O)c3ccc(c(Cl)c3)Oc3cc2cc(c3O[C@@H]2O[C@H](CO)[C@@H](O)[C@H](O)[C@H]2O[C@H]2C[C@](C)(N)[C@H](O)[C@H](C)O2)Oc2ccc(cc2Cl)[C@H]1O [Vancomycin hydrochloride] | -0.42
41 | Nc1ccc(S(=O)(=O)NC(=O)c2ccccc2)cc1 [Sulfabenzamide] | -0.451
42 | Nc1ccc(S(=O)(=O)Nc2ccc(Cl)nn2)cc1 [Sulfachloropyridazine] | -0.494
43 | CCN(CC)CCOC(=O)C(c1ccccc1)C1CCCCC1 (stereo unspecified) [Drofenine hydrochloride] | 1.02
44 | N=C(N)NCCN1CCCCCCC1 [Guanethidine sulfate] | -0.596
45 | Cc1cc(-n2c(=O)[nH]c(=O)n(C)c2=O)ccc1Oc1ccc(SC(F)(F)F)cc1 [Toltrazuril] | -0.337
46 | CN(C)CCC=C1c2ccccc2COc2ccccc21 [Doxepin hydrochloride] | 1.62
47 | CN1CCCCC1CCN1c2ccccc2Sc2ccc([S+](C)[O-])cc21 (stereo unspecified) [Mesoridazine besylate] | 0.618
48 | CN1CCC(=C2c3ccccc3C=Cc3ccccc32)CC1 [Cyproheptadine hydrochloride] | 2.25
49 | Cc1cccc(C)c1NC(=O)C(C)N (stereo unspecified) [Tocainide hydrochloride] | -0.431
50 | CS(=O)(=O)Nc1ccc([N+](=O)[O-])cc1Oc1ccccc1 [Nimesulide] | -0.551
51 | COC(=O)C1=C(C)NC(C)=C(C(=O)OCC(C)C)C1c1ccccc1[N+](=O)[O-] (stereo unspecified) [Nisoldipine] | -0.263
52 | CCCCNc1c(C(=O)OCC)c(C)nc2c1cnn2CC [Tracazolate hydrochloride] | 0.00245
53 | CN(N=O)C(=O)N[C@@H](C=O)[C@@H](O)[C@H](O)[C@H](O)CO [Streptozotocin] | -0.474
54 | NS(=O)(=O)c1cc2c(cc1Cl)NCNS2(=O)=O [Hydrochlorothiazide] | -0.476
55 | NCc1ccccc1CC(=O)N[C@@H]1C(=O)N2C(C(=O)O)=C(CSc3nnnn3CC(=O)O)CS[C@H]12 [Ceforanide] | -0.513
56 | COc1cc2nc(N(C)CCCNC(=O)C3CCCO3)nc(N)c2cc1OC (stereo unspecified) [Alfuzosin hydrochloride] | 0.00526
